# Measured values: ChEMBL document CHEMBL3988442, “University of Dundee, Small-Polar-MMV Screening Library” (2021)
# Screen size: about 48,000 compounds; about 13,000 (27%) showed an effect of 50% or more. The list shows a part of the results.
# System: Wolbachia pipientis
# Assay: Anti-Wolbachia Cell-Based Screen
# Assay type: functional
# Parameters: scale not given: in the data most compounds retested in dose-response had high values
# Settings: 5 µM
row,SMILES,Percent Effect
1,COc1ccc(C(=O)N2CCOCC(CO)C2)cc1N1CCOCC1 (stereo unspecified),2.678%
2,O=C(O)C(F)(F)F.O=C(O)C(F)(F)F.O=C1COC2(COCCN(Cc3cccnc3)C2)CN1c1ccoc1 (stereo unspecified),-8.923%
3,CC(C(=O)NCc1ccnc(OC2CCCC2)c1)n1cncn1 (stereo unspecified),10.69%
4,CC(=O)NCCNC(=O)CN1CCN(Cc2nccn2C)C(C)C1 (stereo unspecified),1.772%
5,O=C(NCCCn1cccn1)C1CCC(=O)N(CC2CCCCC2)C1 (stereo unspecified),-8.272%
6,CCc1nnc(Nc2cc(C)nc(C3CCN(c4cnccn4)C3)n2)s1 (stereo unspecified),134.1%
7,CC(C)n1cc(CN2CCCN(C(=O)CC3CCCCC3)CC2)cn1,102.4%
8,COCCOc1ccc(CNc2nc3ccccc3nc2N)cn1,162.2%
9,NC(=O)NC1CCN(Cc2ccc(Br)c(F)c2)CC1,-13.64%
10,Cc1cc(NC(=O)CN2CCOC(Cn3cccn3)C2)n(C)n1 (stereo unspecified),-0.9893%
11,CCCN(C)C(=O)Nc1ccc(C(=O)NCCC(=O)OC)cc1,0.9295%
12,Cc1ccc(S(=O)(=O)NCCNC(=O)c2ccoc2)cc1F,-0.905%
13,CC(C)(C)c1nc(CNC2CCCN(c3cccnn3)C2)no1 (stereo unspecified),-17.48%
14,O=C(CN1CCC(c2ccnn2CCO)CC1)NCC1CC1,-5.639%
15,Cc1cc(O)nc(C2CCCN(CCO)C2)n1 (stereo unspecified),175.9%
16,COC(=O)CCNC(=O)C1CC(=O)N(C2CCCC2)C1 (stereo unspecified),-11.01%
17,CNC(=O)N1CCC(=Cc2ccccc2)CC1,-5.2%
18,Cc1noc([C@H]2CC[C@@H]3[C@@H](CCN3S(C)(=O)=O)O2)n1,5.645%
19,Cl.NC(=O)C1CNCCN1C(=O)COc1ccccc1 (stereo unspecified),142%
20,CCCN1CCCN(CCCOc2cccc(C#N)c2)CC1,7.264%
21,Cc1ccc(NC2CCN(C(=O)c3n[nH]c4ccccc34)CC2)nn1,-3.019%
22,Cc1cc(C)n(C2CN(CC(=O)N3CCOCC3)C2)n1,-1.985%
23,CN(C)S(=O)(=O)N1C[C@@H]2CC[C@H](C1)N(CCC(=O)NCc1ccco1)C2,-9.336%
24,CC(C)OCc1ncn2c1CN(Cc1ccoc1)CCC2.O=C(O)C(F)(F)F,-8.556%
25,CCNC(=O)[C@@H]1C[C@@H](NC(=O)c2cccn2C)CN1CCCSC,111.5%
26,CC1CCCCN1C1CN(c2nc(C3CCCC3)nc3c2cnn3C)C1 (stereo unspecified),0.03102%

row,SMILES,Percent Effect
1,Cc1cccn2cc(CN3CCCC(c4ccn[nH]4)C3)nc12 (stereo unspecified),3.062%
2,Cc1ccc(C)c(S(=O)(=O)NCCNc2ccc(-n3cccc3)nn2)c1,14.81%
3,CNC(=O)c1ccc(C2CN(C(=O)c3c[nH]nc3C)CCO2)nc1 (stereo unspecified),101.4%
4,Cc1cc(N2CCC3(CCC(=O)N(CCCO)C3)CC2)nc(N(C)C)n1,15.64%
5,CC(C)CNC[C@H]1O[C@H](Cc2cc(-c3ccccn3)on2)CC[C@@H]1O,-6.166%
6,N#Cc1cnn(-c2ccc(C(=O)N(C3CCCCC3)C3CC3)cc2)c1N,50.38%
7,CC(C)(C)CN[C@@H]1CO[C@H](CNC(=O)c2ccncc2)[C@H]1O,-9.96%
8,O=C(NS(=O)(=O)c1ccccc1Cl)c1cccc2c1OCCO2,-4.478%
9,Cc1cc(NCc2ccc(N3CCNC(=O)C3)cc2)nc(C)n1,3.077%
10,O=C(c1ccncc1Cl)N1CCN(Cc2ccco2)C(CCO)C1 (stereo unspecified),-0.1352%
11,Cc1ccc(-c2ncc(C(=O)N3CCC[C@H](N)C3)c(O)n2)cc1,4.793%
12,Cc1ncnc2c1CCN(CC1CCOC1)CC2.O=C(O)C(F)(F)F (stereo unspecified),17.43%
13,CN(CC1CC1)c1ccc2ccc(C(=O)NCCc3ccccc3)cn12,99.05%
14,CN(CCOc1cccc(CNS(C)(=O)=O)c1)C1CCOCC1,-5.968%
15,CCN(Cc1nc(COC)no1)C[C@]1(O)CCCN2CCCC[C@@H]21,-7.865%
16,Cc1nc(N2CCCC2)nc2c1CCN(Cc1ccco1)CC2.O=C(O)C(F)(F)F,-6.041%
17,CNS(=O)(=O)CC1CCCN1c1ccccn1 (stereo unspecified),-17.04%
18,CC(C)(C)OC(=O)N1CCCC[C@H]1C(=O)NCc1nccs1,1.043%
19,COCc1nnc(C(=O)N2CC(N3CCCCC3)C2)o1,110.5%
20,O=C(CCc1nc(Cl)n[nH]1)N1C[C@@H](CN2CCCCCC2)[C@@H](CO)C1,5.284%
21,CN1CCOC[C@H]1c1nc(-c2cccc(F)c2)c[nH]1,6.119%
22,CN(C)CCNC(=O)c1cc2n(n1)CCN(C(=O)c1ccco1)C2,-13.42%
23,Cc1cc(CN2CCC(CNC(=O)c3nccc4ccccc34)C2)[nH]n1 (stereo unspecified),5.129%
24,O=c1[nH]c(C2CCOC2)nc2ccc(Cl)cc12 (stereo unspecified),-0.06581%
25,CN1CCN(C)C2(CCN(Cc3ccc(C4CCCCO4)o3)CC2)C1 (stereo unspecified),27.87%
26,CCN(CC)Cc1nnc2sc(-c3cc(C(C)C)[nH]n3)nn12,118.1%

row,SMILES,Percent Effect
1,CCc1nc(C)c(C(C)N(C)CCc2ccccn2)s1 (stereo unspecified),10.86%
2,Cc1nnc([C@@]23CCO[C@@H]2CCN(S(=O)(=O)c2cccnc2)C3)o1,88.28%
3,CNC(=O)CN(C)c1nc(-c2ccc(C(N)=O)cc2)nc2c1CCNC2,117.3%
4,O=C(c1ccc(O)nc1)N1CCN(C(=O)c2ccc(F)c(F)c2)CC1,-0.8885%
5,Cc1ccc(CNC(=O)C2c3c(ncn3C(C)C)CCN2S(C)(=O)=O)o1 (stereo unspecified),-24.24%
6,C1CC(N2Cc3nnn(CC4CC4)c3C(COCC3CC3)C2)C1.O=C(O)C(F)(F)F (stereo unspecified),96.7%
7,CCC1=NN2C(=N)/C(=C\c3cccn3-c3cccc(Cl)c3)C(=O)N=C2S1,116.1%
8,CN1CCCn2c(nc(CNS(=O)(=O)C3CC3)cc2=O)C1.O=C(O)C(F)(F)F,-4.96%
9,CCc1csc(C2CCCN(C(=O)c3ccc4[nH]nnc4c3)C2)n1 (stereo unspecified),100.2%
10,Cc1ccc(CNCC2Cn3nncc3CO2)o1 (stereo unspecified),84.72%
11,Cc1cc(CS(=O)(=O)NCC2CCCCC2)on1,-6.001%
12,CCS(=O)(=O)c1ccc(N2CCC(NC(=O)c3cnn(C)c3)CC2)cc1,0.7528%
13,Cc1cccc(C(=O)NCc2ccc(OCCN(C)C)cc2)c1C,-6.28%
14,CC(C)C1=NOC2(CCN(C(=O)C3CCCC3)CC2)C1,98.86%
15,CN1CCN(c2cc(CCNC(=O)C3CCC3)nc(C3CC3)n2)CC1,-16.77%
16,CN1CCC(N(Cc2ccccc2)C(=O)c2ccn3ccnc3c2)CC1,0.1453%
17,O=S1(=O)CCCN1Cc1coc(-c2ccc(C(F)(F)F)cc2)n1,-8.069%
18,CC(=O)Nc1ccc(CNC2CCCSC2)cc1 (stereo unspecified),-9.842%
19,O=C(NCCn1ccnc1)C1COCC(=O)N1Cc1ccccc1 (stereo unspecified),-11.36%
20,CNC(=O)NC1CC2(CCNCC2)c2ccc(C)cc21 (stereo unspecified),2.029%
21,CCCn1cc(C(=O)N2CCCC(Cc3nccs3)C2)cn1 (stereo unspecified),95.18%
22,CN(C)C(=O)COC1COC2(CCN(c3cnccn3)CC2)C1.O=C(O)C(F)(F)F (stereo unspecified),7.565%
23,NCCn1cc(C(=O)NCc2ccccc2Cn2cccn2)nn1,-26.32%
24,CNC(=O)[C@@]12CCO[C@@H]1CCN(Cc1scnc1C)C2.O=C(O)C(F)(F)F,-1.55%
25,CCCOCCN1CCC2(CC1)CC(=O)N(Cc1cc(F)cc(F)c1)C2,102.6%
26,CCN(CC)CC[C@H]1CN(C(=O)C(C)(C)C)CC[C@H]1CC(=O)O,-8.739%

row,SMILES,Percent Effect
1,COCCNC(=O)[C@@H]1CC[C@@H]2[C@@H](CCN2c2ncc(F)cn2)O1.O=C(O)C(F)(F)F,-10.3%
2,COCCn1ccnc1-c1[nH]cnc1C,8.201%
3,CN1CCC/C1=N\S(=O)(=O)c1ccc(NC(=O)Cc2cccs2)cc1,91.75%
4,CCN(Cc1ccncc1)C1CCCN(C/C=C/c2ccc(F)cc2)C1 (stereo unspecified),3.422%
5,COCCC(=O)N1CCC2(CCN(Cc3cccc(F)c3)CC2)C1.O=C(O)C(F)(F)F,-14.27%
6,COc1ccc(C(C)N2CCC(OC)CC2)cc1Cl (stereo unspecified),17.11%
7,Cc1cc(C2CCCN(C(=O)c3cnn(C)c3)C2)ccn1 (stereo unspecified),-11.66%
8,CCn1nc(C)c(CN2CCC(c3ccc(C(=O)O)cc3)C2)c1C (stereo unspecified),-3.844%
9,CS(=O)(=O)N1Cc2ccccc2CC2(CCN(Cc3ccncc3)C2)C1 (stereo unspecified),115%
10,CC1c2ncc(COCC3CCCC3)n2CCN1S(=O)(=O)N(C)C (stereo unspecified),-21.16%
11,CN1CCN(C2COC3(CCN(c4ccc(C#N)cc4)CC3)C2)CC1.O=C(O)C(F)(F)F (stereo unspecified),99.27%
12,CCCC(=O)N(CCCN1CCOCC1)c1nc2c(C)c(C)ccc2s1.Cl,4.916%
13,Cc1cc(C(=O)N2CCCC2c2nnc3n2CCCCC3)no1 (stereo unspecified),-10.19%
14,CSc1[nH]nc(NC(=O)c2ccccc2)c1C#N,100.8%
15,O=C(NC(CC(F)(F)F)c1ccc(Cl)cc1)c1nc(=O)[nH][nH]1 (stereo unspecified),-2.983%
16,N#Cc1ccc(CC(=O)N2CCCC(n3cccn3)C2)cc1 (stereo unspecified),3.73%
17,CCCN1CCN(C(=O)c2cc[nH]n2)[C@H]2CS(=O)(=O)C[C@H]21,3.177%
18,Cc1ccc(CN2CCC[C@]3(C(=O)O)CN(c4ncccn4)C[C@@H]3C2)o1.O=C(O)C(F)(F)F,-9.127%
19,CC(C)NC(=O)N1CC[C@@H](N(C)C)[C@@H]1Cc1ccncc1.O=C(O)C(F)(F)F.O=C(O)C(F)(F)F,-7.431%
20,COc1ccc(S(=O)(=O)N2CCOC(Cn3ccnc3)C2)cc1.Cc1ccc(S(=O)(=O)O)cc1 (stereo unspecified),106.9%
21,Cc1c(NCc2cccnc2)cccc1C(=O)N1CCC(N(C)C)C1 (stereo unspecified),115.4%
22,O=C(CC1CCc2ccccc21)NCCSc1cnn[nH]1 (stereo unspecified),-1.678%
23,CSc1ccc(-c2nc(CN3CCC(C(N)=O)CC3)c(C)o2)cc1,12.72%
